# Several values for one entry are separate records, joined by “and”; a condition that tells them apart may be missing. Equal entries are not always repeated. Activity calls are given as the source filed them. Rule as the data show it, unless noted: active = inhibition above about 80%; inactive = the rest.
# Legend:
# [1] = LFS_MB_P medulloblastoma growth inhibition, cell-based, chromothripsis tumors, cisplatin or BGB combos (AID 1671449); conditions: LFS_MB_P medulloblastoma cells;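 also: cells exposed for 96 hours; 0% = vehicle DMSO and 100% = killing by high DMSO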
# [2] = HDN33 neuroblastoma growth inhibition, cell-based, chromothripsis tumors, cisplatin or BGB combos (AID 1671450); conditions: HDN33 neuroblastoma cells, stronger effect = higher value;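 also: cells exposed to compound for four days; 0% = vehicle DMSO and 100% = cell killing by high DMSO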
# [3] = ICB984 medulloblastoma cell growth inhibition, synergistic combos for chromothripsis tumors, cisplatin or BGB combos (AID 1671451; call rule not given here;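 also: cells exposed for 96 hours before readout; 0% = vehicle DMSO and 100% = killing by high DMSO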); conditions: ICB984 medulloblastoma cells, drug combinations, stronger effect = higher value
# [4] = LFS_MB_1R medulloblastoma cell growth inhibition, synergistic combos for chromothripsis tumors, cisplatin or BGB combos (AID 1671452); conditions: LFS_MB_1R medulloblastoma cells, stronger effect = higher value;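 also: cells exposed for 96 hours before readout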
# [5] = HTB85 osteosarcoma cell growth inhibition, synergistic combos for chromothripsis tumors, BGB or cisplatin IC20 combos (AID 1671453); conditions: HTB85 osteosarcoma cells, drug combinations, stronger effect = higher value;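 also: cells exposed for 96 hours before readout; 0% = vehicle DMSO and 100% = high DMSO killing control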
# [6] = CRL2098 osteosarcoma cell growth inhibition, synergistic combos for chromothripsis tumors, BGB or cisplatin IC20 combos (AID 1671454); conditions: CRL2098 osteosarcoma cells, drug combinations, stronger effect = higher value;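 also: cells exposed for 96 h before readout; 0% = vehicle DMSO and 100% = killing by high DMSO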
# [7] = HD-MB03 medulloblastoma cell growth inhibition, synergistic combos for chromothripsis tumors, BGB or cisplatin IC20 combos (AID 1671455; in the data active = inhibition above about 83%;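 also: 0% = vehicle DMSO and 100% = high DMSO as cytotoxic control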); conditions: HD-MB03 medulloblastoma cells, stronger effect = higher value
# [8] = UWB1.289 ovarian carcinoma cell growth inhibition, synergistic combos for chromothripsis tumors, BGB or cisplatin combos (AID 1671456); conditions: UWB1.289 ovarian carcinoma cells, stronger effect = higher value;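 also: cells exposed to compound for four days; 0% = vehicle DMSO and 100% = killing by high DMSO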
# [9] = LFS_MB_2R medulloblastoma cell growth inhibition, synergistic combos for chromothripsis tumors, cisplatin combos (AID 1671457); conditions: LFS_MB_2R medulloblastoma cells, stronger effect = higher value;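 also: cells exposed to compound for four days before readout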
# [10] = MDA-MB-436 breast carcinoma cell growth inhibition, synergistic combos for chromothripsis tumors, BGB or cisplatin combos (AID 1671458; call rule not given here;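 also: cells exposed for 96 hours; 0% = vehicle DMSO and 100% = killing by high DMSO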); conditions: MDA-MB-436 breast carcinoma growth inhibition, drug combinations, stronger effect = higher value
# [11] = UWB1.289_BRCA1 ovarian cancer growth, cell-based, BGB or cisplatin combinations (AID 1671459); conditions: UWB1.289 BRCA1 ovarian carcinoma, drug combinations, stronger effect = higher value
# [12] = human astrocyte viability loss, single and combined drugs, cytotoxicity control for chromothriptic childhood tumor combination screen, cell-based, BGB or cisplatin IC20 combos (AID 1671460); conditions: Human astrocytes, drug combinations, stronger effect = higher value;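 also: cells exposed to compounds for 96 hours before viability readout; 0% = vehicle and 100% = killing control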
# [13] = growth inhibition of BT084 medulloblastoma cells, cell-based, ICGC_MB145, cisplatin and BGB IC40 combos (AID 1671461); conditions: drug combinations, stronger effect = higher value;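 also: cells exposed to drugs for 96 hours; 0% = vehicle DMSO and 100% = high DMSO full killing control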
# [14] = growth inhibition of RCMB18 medulloblastoma cells, cell-based, cisplatin and BGB IC40 combos (AID 1671462); conditions: stronger effect = higher value;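 also: cells exposed to compound for four days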
# [15] = growth inhibition of CRL1545 osteosarcoma cells, cell-based, cisplatin and BGB IC20 combos (AID 1671464); conditions: stronger effect = higher value;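 also: cells exposed to compound for 96 hours before readout; 0% = vehicle DMSO and 100% = high DMSO killing control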
# [16] = at 0.5 µM, stronger effect = higher value
# [17] = measured here: combination with BGB IC20, at 0.005 µM
# [18] = measured here: combination with BGB IC40, at 0.005 µM
# [19] = measured here: combination with BGB IC40, at 0.05 µM
# [20] = measured here: combination with cisplatin, at 0.5 µM, stronger effect = higher value
# [21] = measured here: combination with cisplatin, at 5 µM, stronger effect = higher value
# [22] = measured here: with BGB IC20 combination, at 0.5 µM
# [23] = measured here: with cisplatin IC20 combination, at 0.5 µM
# [24] = measured here: 5 uM single agent, at 5 µM
# [25] = measured here: combination with cisplatin, at 0.5 µM
# [26] = measured here: combination with cisplatin, at 5 µM
# [27] = measured here: with BGB IC20, at 0.5 µM
# [28] = measured here: with BGB IC20, at 5 µM
# [29] = measured here: with cisplatin IC20, at 0.5 µM
# [30] = measured here: with cisplatin IC20, at 5 µM
# [31] = measured here: combination with BGB at IC20, at 0.5 µM
# [32] = measured here: combination with cisplatin at IC20, at 0.5 µM
# [33] = measured here: combo with BGB at IC20, at 0.5 µM
# [34] = measured here: combo with cisplatin at IC20, at 0.5 µM
# [35] = measured here: inhibition with BGB combination, at 0.05 µM
# [36] = measured here: inhibition with cisplatin combination, at 0.05 µM
# [37] = measured here: BGB combination, at 0.5 µM
# [38] = measured here: BGB combination, at 5 µM
# [39] = measured here: cisplatin combination, at 0.5 µM
# [40] = measured here: cisplatin combination, at 5 µM
# [41] = BGB combination, concentration series, at 5 µM
# [42] = cisplatin combination, concentration series, at 5 µM
# [43] = measured here: combo with BGB IC20, at 0.5 µM
# [44] = measured here: combo with cisplatin IC20, at 0.5 µM
# [45] = cisplatin combination, at 0.5 µM
# [46] = measured here: BGB IC40 combination 0.05 uM, at 0.05 µM
# [47] = measured here: BGB IC40 combination, at 0.05 µM
smiles,measurement,setting,value
CCCCNNC(=O)c1ccc(Br)cc1,inhibition,[1]; [16],-28.6% (inactive) and -13.6% (inactive)
same,inhibition,[1]; [17],-3.01% and -23.3%
same,inhibition,[1]; [18],-22.6% and -43.3%
same,inhibition,[1]; [19],-0.924% and -28%
same,inhibition,[1]; [20],-32% and -11.5%
same,inhibition,[1]; [21],-36.2% and 31.8%
same,inhibition,"[2]; BGB combo, at 5 µM",-6.55% and 1.44%
same,inhibition,[2]; at 0.5 µM,0.02% (inactive) and -19.7% (inactive)
same,inhibition,"[2]; cisplatin combo, at 5 µM",13.1% and 50.6%
same,inhibition,[2]; [22],3.17% and -28.2%
same,inhibition,[2]; [23],-1.75% and -2.85%
same,inhibition,"[2]; single agent, at 5 µM",4.48% and -2.92%
same,inhibition,"[3]; BGB IC20 combo, at 0.005 µM",-0.717% and -27.2%
same,inhibition,"[3]; BGB IC40 combo, at 0.005 µM",-41.6% and -37.1%
same,inhibition,"[3]; BGB IC40 combo, at 0.05 µM",-16% and 7.68%
same,inhibition,[3]; at 0.5 µM,-18.8% (inactive) and -23.4% (inactive)
same,inhibition,"[3]; cisplatin combo, at 0.05 µM",-20.6% and 3.05%
same,inhibition,"[3]; cisplatin combo, at 0.5 µM",-33.8% and -35%
same,inhibition,"[3]; cisplatin combo, at 5 µM",-37.9% and -23%
same,inhibition,[3]; [24],-7.59% and -16.8%
same,inhibition,[4]; at 0.5 µM,-6.14% (inactive) and -24.9% (inactive)
same,inhibition,[4]; [19],-4.43% and -39.3%
same,inhibition,[4]; [25],15.7% and -27.4%
same,inhibition,[4]; [26],-45.3% and 33.7%
same,inhibition,[5]; at 0.5 µM,-6.38% (inactive) and -12% (inactive)
same,inhibition,[5]; [27],-9.67% and -6.58%
same,inhibition,[5]; [28],-16.5% and 39.7%
same,inhibition,[5]; [29],-16.9% and -17.5%
same,inhibition,[5]; [30],-4.96% and 37.1%
same,inhibition,"[5]; single agent, at 5 µM",0.402% and 2.14%
same,inhibition,[6]; at 0.5 µM,-42.1% (inactive) and -78.1% (inactive)
same,inhibition,[6]; [31],-11% and -84.3%
same,inhibition,[6]; [32],-47% and -80.1%
same,inhibition,[7]; at 0.5 µM,-7.76% (inactive) and -11.7% (inactive)
same,inhibition,[7]; [33],-11.6% and -15%
same,inhibition,[7]; [34],-8.41% and -15%
same,inhibition,[8]; at 0.5 µM,-8.32% (inactive) and -3.86% (inactive)
same,inhibition,[8]; [35],-23.9% and -19.8%
same,inhibition,[8]; [36],-10.7% and -18.7%
same,inhibition,[9]; at 0.5 µM,-9.05% (inactive) and -20.7% (inactive)
same,inhibition,[9]; [25],-22% and -6.47%
same,inhibition,[9]; [26],-14.2% and 13.9%
same,inhibition,[10]; at 0.5 µM,-12.3% (inactive) and -16% (inactive)
same,inhibition,[10]; [37],-20.8% and -8.47%
same,inhibition,[10]; [38],-14.9% and -12.9%
same,inhibition,[10]; [39],-6.74% and -30.9%
same,inhibition,[10]; [40],-0.941% and -3.8%
same,inhibition,[11]; [41],6.4% and 33.8%
same,inhibition,[11]; at 0.5 µM,-7.63% (inactive) and -13.8% (inactive)
same,inhibition,[11]; [42],26% and 52.3%
same,inhibition,[12]; at 0.5 µM,8.76% (inactive) and -0.16% (inactive)
same,inhibition,[12]; [43],10.6% and 7.19%
same,inhibition,[12]; [44],16.8% and 11.7%
same,inhibition,[13]; at 0.5 µM,-6.87% (inactive) and -6.41% (inactive)
same,inhibition,[13]; [45],-5.88% and 9.41%
same,inhibition,"[13]; cisplatin combination, at 5 µM",5.88% and 9.57%
same,inhibition,[13]; [46],-2.71% and -30.8%
same,inhibition,"[13]; single agent, at 5 µM",3.58% and 5.96%
same,inhibition,[14]; at 0.5 µM,-14.6% (inactive) and -4.43% (inactive)
same,inhibition,"[14]; cisplatin combo, at 5 µM",-8.38% and 43.4%
same,inhibition,[14]; [47],-7.86% and -8.38%
same,inhibition,[14]; [25],-0.38% and 8.6%
same,inhibition,"[14]; single agent, at 5 µM",-15.8% and 24%
same,inhibition,[15]; at 0.5 µM,-8.18% (inactive) and -0.65% (inactive)
same,inhibition,[15]; [22],-10.3% and -18.8%
same,inhibition,[15]; [23],-7.12% and 6.96%
same,inhibition,"[15]; single agent, at 0.05 µM",-17.3% and -29.7%
same,inhibition,"[15]; single agent, at 5 µM",-21.8% and -15.7%
Cc1c(Br)cc(NCC(=O)N/N=C/c2cc([N+](=O)[O-])ccc2O)cc1Br,inhibition,[1]; [16],4.38% (inactive)
same,inhibition,[1]; [17],-17.6%
same,inhibition,[1]; [18],-32.2%
same,inhibition,[1]; [19],-25.9%
same,inhibition,[1]; [20],-13.3%
same,inhibition,[1]; [21],49.2%
same,inhibition,"[2]; BGB combo, at 5 µM",40.5%
same,inhibition,[2]; at 0.5 µM,-0.34% (inactive)
same,inhibition,"[2]; cisplatin combo, at 5 µM",36.1%
same,inhibition,[2]; [22],-9.6%
same,inhibition,[2]; [23],14.3%
same,inhibition,"[2]; single agent, at 5 µM",47.8%
same,inhibition,"[3]; BGB IC20 combo, at 0.005 µM",-14%
same,inhibition,"[3]; BGB IC40 combo, at 0.005 µM",-19.6%
same,inhibition,"[3]; BGB IC40 combo, at 0.05 µM",-0.825%
same,inhibition,[3]; at 0.5 µM,-30.2% (inactive)
same,inhibition,"[3]; cisplatin combo, at 0.05 µM",-3.64%
same,inhibition,"[3]; cisplatin combo, at 0.5 µM",-27.9%
same,inhibition,"[3]; cisplatin combo, at 5 µM",-29.5%
same,inhibition,[3]; [24],-33%
same,inhibition,[4]; at 0.5 µM,-22.2% (inactive)
same,inhibition,[4]; [19],-11.7%
same,inhibition,[4]; [25],-16.8%
same,inhibition,[4]; [26],13.4%
same,inhibition,[5]; at 0.5 µM,-6.09% (inactive)
same,inhibition,[5]; [27],-1.02%
same,inhibition,[5]; [28],19.1%
same,inhibition,[5]; [29],-24.4%
same,inhibition,[5]; [30],5.29%
same,inhibition,"[5]; single agent, at 5 µM",37.4%
same,inhibition,[6]; at 0.5 µM,-42.4% (inactive)
same,inhibition,[6]; [31],-43.9%
same,inhibition,[6]; [32],-25%
same,inhibition,[7]; at 0.5 µM,-7.25% (inactive)
same,inhibition,[7]; [33],1.43%
same,inhibition,[7]; [34],-13.4%
same,inhibition,[8]; at 0.5 µM,5% (inactive)
same,inhibition,[8]; [35],-18.4%
same,inhibition,[8]; [36],-10.8%
same,inhibition,[9]; at 0.5 µM,-13% (inactive)
same,inhibition,[9]; [25],-18.6%
same,inhibition,[9]; [26],-37.8%
same,inhibition,[10]; at 0.5 µM,-18.5% (inactive)
same,inhibition,[10]; [37],-10.2%
same,inhibition,[10]; [38],25.8%
same,inhibition,[10]; [39],-39%
same,inhibition,[10]; [40],38.4%
same,inhibition,[11]; [41],59.1%
same,inhibition,[11]; at 0.5 µM,2.01% (inactive)
same,inhibition,[11]; [42],60.8%
same,inhibition,[12]; at 0.5 µM,9.92% (inactive)
same,inhibition,[12]; [43],11.5%
same,inhibition,[12]; [44],17.7%
same,inhibition,[13]; at 0.5 µM,-9.67% (inactive)
same,inhibition,[13]; [45],-1.86%
same,inhibition,"[13]; cisplatin combination, at 5 µM",27.3%
same,inhibition,[13]; [46],-3.3%
same,inhibition,"[13]; single agent, at 5 µM",6.62%
same,inhibition,[14]; at 0.5 µM,-19% (inactive)
same,inhibition,"[14]; cisplatin combo, at 5 µM",25.8%
same,inhibition,[14]; [47],-28.4%
same,inhibition,[14]; [25],22%
same,inhibition,"[14]; single agent, at 5 µM",8.19%
same,inhibition,[15]; at 0.5 µM,-4.87% (inactive)
same,inhibition,[15]; [22],-10.5%
same,inhibition,[15]; [23],-4.39%
same,inhibition,"[15]; single agent, at 0.05 µM",-22.9%
same,inhibition,"[15]; single agent, at 5 µM",44.6%

# From PubChem BioAssay
